Results on 50 compounds are retold here after PubChem BioAssay (NCATS).

Unmarked numbers belong to inactive results. Results filed as inconclusive are left out. Active and inactive are the calls of the source. Unless noted, calls come from the whole dose curve; as a rule, active = well fitted curve in either direction with a large enough effect (not every such curve was filed as active); inconclusive = small, poorly fitted or top-dose-only effect, or another doubt; inactive = flat fitted curve, though single readings scatter.

Assay [1] can be described thus: AP1 Signaling Pathway (AID 357). Note: % is set by controls: 0 for no effect and ±100 for the full control effect. The note with it: ME-180 AP-1-bla reporter, EGF-induced, beta-lactamase ratio, 5 h; at 17.2 µM (top of the series) unless noted. The method, boiled down: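 Cells are seeded overnight, exposed to compound titrations and an EC50 level of EGF for 5 hours at 37 °C, then loaded with CCF4 dye for 2.5 hours. Beta-lactamase activity under the AP-1 element is read as a blue/green ratio.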

The nature of assay [2]: NFAT Signaling Pathway (AID 444).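 Note: carbachol stimulus at about its EC50 of 1 µM final; % is set by controls: 0 for no effect and ±100 for the full control effect.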 The note with it: Jurkat NFAT-bla M1, carbachol, beta-lactamase ratio, 5 h; at 17.2 µM (top of the series) unless noted. The method, boiled down: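 Jurkat cells with NFAT-driven β-lactamase reporter and co-expressed M1 receptor, stimulated with carbachol (final 1 uM, ~EC50), compound titration, 5 h at 37 °C. CCF4 loaded 1 h at RT; 460/530 nm ratio gave %activity and AC50.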

A short description of assay [3]: Stat Signaling Pathway (AID 446).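 Note: ME-180 cervical cancer cells given 40 pM IL-6 alongside compound; SIE-controlled beta-lactamase reporter measured as 460/530 nm FRET emission ratio; % is set by controls: 0 for no effect and ±100 for the full control effect.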 The note with it: ME-180 (cervical carcinoma) SIE beta-lactamase reporter, IL-6 stimulated, 5 h; at 17.2 µM (top of the series) unless noted. The method, boiled down: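 FRET read-out (405 nm excitation, 460/530 nm emission) of a beta-lactamase reporter under a STAT-inducible element in ME-180 cervical carcinoma cells. Cells with compound receive 40 pM IL-6 for 5 h. Values are normalised to AC90 stimulation and AC90 JAK-inhibitor controls.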

Assay [4] deals with Glucocorticoid receptor (Homo sapiens) (UniProt P04150). In words: GR-GFP Redistribution (AID 450;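 active = compounds whose dose series gives a full or clear partial fitted curve of increased nuclear translocation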; note: potency is the fitted concentration of half-maximal effect).
Chain of Glucocorticoid receptor (Homo sapiens) (P04150 whole entry, looked up): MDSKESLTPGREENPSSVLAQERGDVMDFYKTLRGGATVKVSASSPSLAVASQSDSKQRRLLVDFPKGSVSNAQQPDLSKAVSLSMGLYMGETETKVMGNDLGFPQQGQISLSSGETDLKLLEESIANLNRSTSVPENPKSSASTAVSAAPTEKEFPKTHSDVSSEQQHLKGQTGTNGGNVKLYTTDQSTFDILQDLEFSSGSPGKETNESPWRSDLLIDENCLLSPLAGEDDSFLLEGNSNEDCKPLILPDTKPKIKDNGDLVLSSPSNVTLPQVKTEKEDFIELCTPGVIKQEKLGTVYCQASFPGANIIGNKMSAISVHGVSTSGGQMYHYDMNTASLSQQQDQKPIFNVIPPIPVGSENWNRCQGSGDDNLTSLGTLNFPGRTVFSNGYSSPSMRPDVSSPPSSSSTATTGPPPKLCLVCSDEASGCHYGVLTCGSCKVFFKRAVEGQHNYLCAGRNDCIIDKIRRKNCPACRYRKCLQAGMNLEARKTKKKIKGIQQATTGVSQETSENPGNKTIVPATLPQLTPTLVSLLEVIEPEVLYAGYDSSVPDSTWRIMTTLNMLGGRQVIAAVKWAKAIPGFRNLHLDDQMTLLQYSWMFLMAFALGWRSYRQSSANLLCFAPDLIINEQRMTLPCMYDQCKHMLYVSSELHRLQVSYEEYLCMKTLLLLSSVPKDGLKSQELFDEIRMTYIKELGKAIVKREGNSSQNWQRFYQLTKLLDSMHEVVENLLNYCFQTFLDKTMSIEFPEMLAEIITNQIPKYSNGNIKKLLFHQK

On to `CCOC(=O)c1[nH]c2cc3c(cc2c1NC(=O)CN1CCC(C)CC1)OCO3`, for which the activity change, negative = inhibition in assay [1] was -11.2%; in assay [2] it was 3.83%. The activity, negative = inhibition in assay [3] was -3.19%. Also, in assay [4], the Potency was over 20.6 µM.
Taken in the same sequence, the figures for `FC(F)(F)c1cccc(-n2cccc2/C=N/n2cnnc2)c1` were 8.38%, -0.658%, 10.7% and over 20.6 µM.
Taken in the same sequence, the figures for `Cc1c(CCC#N)c(N2CCCCC2)n2c(nc3ccccc32)c1C#N` were -4.98%, -11.4%, 10.9% and over 20.6 µM.
In the case of `CC1(C)Cc2c(oc3ncn4ncnc4c23)CO1`, the activity change, negative = inhibition in assay [1] is -9.2%; in assay [2], -1.16%. Besides, in assay [3], the activity, negative = inhibition was 7.25%. Besides, in assay [4], the Potency was over 20.6 µM.
The matching figures for `CCOc1ccc(C2=Nn3c(nnc3-c3cccnc3)SC2)cc1`: 3.18%, -2.85%, -4.46% and over 20.6 µM.
As for `O=C(CN1CCc2[nH]c3ccccc3c2C1)N1CCCCC1`, the activity change, negative = inhibition in assay [1] was -7.36%; in assay [2] it was -20.1%. In assay [3], the activity, negative = inhibition was 4.96%. The Potency in assay [4] was over 20.6 µM.
On to `O=C(c1ccc(=O)oc1)N1CCN(c2ccc(F)cc2)CC1`, for which the activity change, negative = inhibition is 2.08% in assay [1] and -11.6% in assay [2]. Also, in assay [3], the activity, negative = inhibition was -4.16%. Besides, in assay [4], the Potency is over 20.6 µM.
The matching figures for `O=C(NCCCN1CCOCC1)C1(c2ccccc2)CCOCC1`: 3.71%, -0.629%, 5.62% and over 20.6 µM.
The matching figures for `CCCCOc1ccc(-c2nnc(N)s2)cc1`: 2.03%, 25.3%, 10.7% and over 20.6 µM.
The matching figures for `CCOC(=O)c1c(C)n(C)c2ccc(OC)c(NC(=O)CN3CCSCC3)c12`: -2.27%, -0.789%, -8.37% and over 20.6 µM.
Consider `CC1(C)Cc2c(c(-c3ccccc3Cl)[nH]c(=O)c2C#N)CO1`, for which the activity change, negative = inhibition was 13% in assay [1] and -5.06% in assay [2]. Also, the activity, negative = inhibition in assay [3] was 2.62%. Also, the Potency in assay [4] is over 20.6 µM.
The matching figures for `CCOC(=O)c1ccc(-n2c(=O)[nH]c3ccccc3c2=O)cc1`: 3.86%, 6.82%, 2.95% and over 20.6 µM.
Taken in the same sequence, the figures for `CNC(=O)c1ncnnc1N(C)C(=O)NCc1ccccc1` were -4.45%, 4.03%, 0.797% and over 20.6 µM.
For the compound `Nn1c(SCC(=O)Nc2ccc3c(c2)OCCO3)nnc1C(F)(F)F`, the activity change, negative = inhibition in assay [1] was 3.25%; in assay [2], -1.93%. The activity, negative = inhibition in assay [3] is 9.15%. Besides, the Potency in assay [4] was over 20.6 µM.
Taken in the same sequence, the figures for `CC(C)Oc1ccc(/C(O)=C2/C(=O)C(=O)N(CCN3CCOCC3)C2c2ccccc2)cc1` (stereo not given) were -9.89%, 19.7%, -0.677% and over 20.6 µM.
The matching figures for `CC(C)c1cc(NCCCN2CCOCC2)n2c(nc3ccccc32)c1C#N`: -14.3%, -9.44%, 0.608% and over 20.6 µM.
Taken in the same sequence, the figures for `CSC(=Nc1ccccc1)C1=C(O)COC1=O` were 3.1%, 4.52%, -5.43% and over 20.6 µM.
Consider `O=C(C1=C(O)C(=O)N(c2ncccn2)C1c1cccc(Cl)c1)c1ccco1` (stereo not given), for which the activity change, negative = inhibition was -4.37% in assay [1] and 22.6% in assay [2]. For the same compound, the activity, negative = inhibition in assay [3] was -6.45%. Also, in assay [4], the Potency was over 20.6 µM.
Taken in the same sequence, the figures for `O=C(c1coc(=O)c(Br)c1)N1CCCc2ccccc21` were 11.9%, 0.236%, 8.49% and over 20.6 µM.
The matching figures for `CCN(CC)CCN1C(=O)C(O)=C(C(=O)c2cccs2)C1c1ccccn1` (stereo not given): -0.981%, 9.2%, -0.0775% and over 20.6 µM.
The matching figures for `Cn1c(SCC(=O)N2CCOCC2)nnc1-c1ccc(Cl)cc1Cl`: -13.7%, -5.6%, 5.04% and over 20.6 µM.
With `Cc1nc(-c2c(-c3ccc(O)cc3O)noc2C(F)(F)F)cs1`, the activity change, negative = inhibition is -11.8% in assay [1] and -22% in assay [2]. For the same compound, in assay [3], the activity, negative = inhibition is -18.8%. Besides, in assay [4], the Potency was over 20.6 µM.
The matching figures for `Nc1[nH]nc2nc(NCc3ccccc3)c3c(c12)CCN(Cc1ccccc1)C3`: -11.4%, 0.244%, 6.86% and over 20.6 µM.
Regarding `COCCOC(=O)C1=C(C)NC(SCC(=O)NC(C)(C)C)=C(C#N)C1c1ccco1` (stereo not given), the activity change, negative = inhibition was -20.5% in assay [1] and 12.6% in assay [2]. Also, in assay [3], the activity, negative = inhibition is -8.48%. The Potency in assay [4] was over 20.6 µM.
On to `NS(=O)(=O)c1cc2c(cc1Cl)NC(C1C[C@H]3C=C[C@@H]1C3)NS2(=O)=O` (stereo not given in full), for which the activity change, negative = inhibition in assay [1] was 4.88%; in assay [2], -20.1%. The activity, negative = inhibition in assay [3] was -0.0433%. Moreover, the Potency in assay [4] is over 20.6 µM.
Regarding `Cc1cc(C)n(C(=O)CNC(=O)CCc2ccccc2)n1`, the results for the activity change, negative = inhibition in assay [1] and in assay [2] were 8.64% and 9.94%, respectively. Further, in assay [3], the activity, negative = inhibition was 2.58%. In assay [4], the Potency was over 20.6 µM.
The matching figures for `CN(C)CC(O)COc1cccc(OCC(O)CN(C)C)c1` (stereo not given): 1.26%, -0.493%, 3.74% and over 20.6 µM.
Taken in the same sequence, the figures for `CCN(CC)S(=O)(=O)c1cccc2c(N(C)C)cccc12` were -13.4%, -17.2%, 19% and over 20.6 µM.
For `COC(=O)CN(c1cc(OC)ccc1OC)S(=O)(=O)c1ccc(OC)c(OC)c1`, the activity change, negative = inhibition in assay [1] was -25.5%; in assay [2], 4.34%. Further, the activity, negative = inhibition in assay [3] was -5.92%. Moreover, the Potency in assay [4] was over 20.6 µM.
Taken in the same sequence, the figures for `COC(=O)c1ccc(Cn2c(O)c(N=O)c3ccccc32)o1` were -14.4%, 18.3%, 3.14% and over 20.6 µM.
Taken in the same sequence, the figures for `Cc1c(C)[n+](=O)c2c(n1[O-])CCC2` were 0.615%, -5.07%, -0.102% and over 20.6 µM.
The matching figures for `CC(C)(C)NC(=O)CSc1nsc(SCC(=O)NC(C)(C)C)c1C#N`: -5.49%, -10.2%, 3.19% and over 20.6 µM.
Turning to `N#C/C(C(=O)N1CCCCC1)=C1\Nc2ccccc2S1`, the results for the activity change, negative = inhibition in assay [1] and in assay [2] were -15% and 11.9%, respectively. Besides, the activity, negative = inhibition in assay [3] is -10.3%. Further, in assay [4], the Potency was over 20.6 µM.
The matching figures for `N#CCCn1cnc2c(=S)nc[nH]c21`: 16.8%, 11.2%, 11.6% and over 20.6 µM.
The matching figures for `COc1ccc(-n2ncc3c(N4CCC(C(N)=O)CC4)ncnc32)cc1`: -0.0678%, 6%, -1.03% and over 20.6 µM.
The matching figures for `Cc1cccc(-n2ncc3c(NCCN4CCOCC4)ncnc32)c1`: 1.48%, 8.91%, 4.97% and over 20.6 µM.
For the compound `CCc1cc(=O)oc2cc(C)c(CN3CCCC(C)C3)c(O)c12` (stereo not given), the activity change, negative = inhibition in assay [1] is 1.74%; in assay [2], -12.2%. Also, the activity, negative = inhibition in assay [3] was -15.7%. Also, the Potency in assay [4] was over 20.6 µM.
Taken in the same sequence, the figures for `Cc1ccccc1NC(=O)NCCc1nc2ccccc2[nH]1` were -3.68%, -10.3%, -7.53% and over 20.6 µM.
Consider `COc1cccc(N2CCN(c3ncnc4c3[nH]c3ccc(F)cc34)CC2C)c1` (stereo not given), for which the activity change, negative = inhibition is -121% (active) in assay [1] and -137% (active) in assay [2]. In addition, the activity, negative = inhibition in assay [3] is -104% (active). For the same compound, in assay [4], the Potency was over 20.6 µM.
Turning to `CCCOc1ccc(/C(O)=C2/C(=O)C(=O)N(CCCN3CCOCC3)C2c2ccncc2)cc1` (stereo not given), the activity change, negative = inhibition in assay [1] was -5.76%; in assay [2], 16.4%. In addition, the activity, negative = inhibition in assay [3] was 5.77%. Moreover, in assay [4], the Potency was over 20.6 µM.
For the compound `COc1cccc(C=NCCNC(=O)c2nonc2N)c1O`, the activity change, negative = inhibition is 0.441% in assay [1] and -9.52% in assay [2]. For the same compound, the activity, negative = inhibition in assay [3] was 7.79%. For the same compound, the Potency in assay [4] is over 20.6 µM.
`O=C1C=C(NCCNc2c(F)c(F)c(CO)c(F)c2F)CCC1`: the activity change, negative = inhibition in assay [1] was -0.699%; in assay [2] it was -5.54%. Also, in assay [3], the activity, negative = inhibition was 2.13%. The Potency in assay [4] was over 20.6 µM.
For `COC(=O)c1ccc(C2/C(=C(/O)c3ccc(OC)cc3)C(=O)C(=O)N2c2cc(C)on2)cc1` (stereo not given), the figures for the activity change, negative = inhibition in assay [1] and in assay [2] were -14% and -13.5%, respectively. Moreover, the activity, negative = inhibition in assay [3] is -20.1%. Also, the Potency in assay [4] is over 20.6 µM.
The matching figures for `CCCCCCn1c(C(C)O)nc2ccccc21` (stereo not given): 0.304%, 5.62%, -3.73% and over 20.6 µM.
The matching figures for `Cc1cc(=O)n2[nH]c(N3C(=O)CCC3=O)nc2n1`: 5.03%, -4.69%, 11.6% and over 20.6 µM.
Take `Cc1csc(SCCn2c(Br)nc3c2c(=O)[nH]c(=O)n3C)n1`: the activity change, negative = inhibition in assay [1] is 1.52%; in assay [2], 4.32%. For the same compound, the activity, negative = inhibition in assay [3] is 1.99%. Further, in assay [4], the Potency was over 20.6 µM.
Taken in the same sequence, the figures for `CC1(C)Cc2c(sc3ncn4nnnc4c23)CO1` were -0.575%, 0.343%, 2.69% and over 20.6 µM.
Taken in the same sequence, the figures for `O=C(NCc1cccnc1)NC(C(F)(F)F)C(F)(F)F` were 12.5%, 2.52%, 8.58% and over 20.6 µM.
The matching figures for `C=CCNc1sc(C(=O)C2CC2)c(N)c1C#N`: -5.75%, 4.81%, -6.27% and over 20.6 µM.
For `CCOc1ccc(S(=O)(=O)N(C)C)cc1-c1nc2c(C(C)(C)C)nn(C)c2c(=O)[nH]1`, the activity change, negative = inhibition is 5.08% in assay [1] and 8.6% in assay [2]. In addition, the activity, negative = inhibition in assay [3] is -17.2%. Besides, the Potency in assay [4] was over 20.6 µM.
